# Out of some 39,000 compounds screened, about 3,300 (8.5%) were called active. This is one part of a sample in which actives are shown more often than they occur.
# Tested on: HepG2
# Experiment: cytotoxicity call (relative viability < 0.9)
# Settings: 10 µM
row,SMILES,cytotoxicity call
1,C[C@@H]1CN([C@H](C)CO)C(=O)Cc2cc(NC(=O)CCC(F)(F)F)ccc2O[C@H]1CN(C)Cc1ccc(C(=O)Nc2ccccc2N)cc1,inactive
2,C[C@H]1CN([C@@H](C)CO)C(=O)c2cccc(NS(=O)(=O)c3ccc(F)cc3)c2O[C@H]1CN(C)Cc1ccncc1,inactive
3,C[C@H](CO)N1C[C@H](C)[C@H](CN(C)C(=O)Nc2cccc3ccccc23)Oc2ncc(-c3cc4ccccc4o3)cc2C1=O,inactive
4,C[C@@H]1CCCCO[C@H](CN(C)S(=O)(=O)c2ccccc2)[C@@H](C)CN([C@@H](C)CO)C(=O)c2cc(NS(=O)(=O)c3cn(C)cn3)ccc2O1,inactive
5,C[C@@H]1CN([C@@H](C)CO)C(=O)c2cc(NC(=O)Nc3ccc4c(c3)OCO4)ccc2O[C@@H](C)CCCCO[C@@H]1CN(C)CC1CCCCC1,inactive
6,C[C@H]1CN([C@@H](C)CO)C(=O)c2cc(C#Cc3ccccc3)cnc2O[C@H]1CN(C)C(=O)CCN1CCCCC1,active
7,CC(C)(C)S(=O)N1Cc2cc(C(=O)N[C@@H]3CCN(Cc4ccccc4)C3)nc(-c3cccc(C#CCC4CCCC4)c3)c2[C@@H]1CCO (some centres undefined),inactive
8,C[C@@H]1CN([C@H](C)CO)C(=O)c2cc(NC(=O)NC3CCCCC3)ccc2O[C@H]1CN(C)S(=O)(=O)c1cn(C)cn1,inactive
9,COCC(=O)N1CC[C@]2(CC1)CN([C@@H](CO)c1c2c2ccc(cc2n1C)OC)C(=O)Cc1ccccc1,inactive
10,COCC#Cc1ccc2c(c1)O[C@@H](CN(C)S(=O)(=O)c1cccc(F)c1)[C@H](C)CN([C@H](C)CO)S2(=O)=O,inactive
11,Cc1cn([C@H]2C[C@H](F)[C@@H](CO)O2)c(=O)[nH]c1=O,inactive
12,C[C@@H]1CN([C@@H](C)CO)C(=O)c2cc(NS(=O)(=O)c3cn(C)cn3)ccc2O[C@@H](C)CCCCO[C@@H]1CN(C)C,inactive
13,O=C(C[C@@H]1CC[C@H](NC(=O)CN2CCOCC2)[C@H](CO)O1)NCc1cccc(F)c1,inactive
14,C[C@H](CO)N1C[C@H](C)[C@@H](CN(C)S(=O)(=O)c2cn(C)cn2)Oc2ncc(C#CCN(C)C)cc2C1=O,inactive
15,CC(C)NC(=O)Nc1cccc2c1O[C@@H](CN(C)C(=O)Nc1ccc3c(c1)OCO3)[C@@H](C)CN([C@H](C)CO)C2=O,inactive
16,C[C@@H]1CCCCO[C@@H](CN(C)Cc2ccc3c(c2)OCO3)[C@@H](C)CN([C@@H](C)CO)C(=O)c2cc(NS(=O)(=O)c3ccc(F)cc3)ccc2O1,active
17,CC(C)NC(=O)Nc1ccc2c(c1)C(=O)N([C@H](C)CO)C[C@@H](C)[C@@H](CN(C)CC1CCCCC1)OCCCC[C@@H](C)O2,inactive
18,Cc1noc(C)c1NC(=O)Nc1ccc2c(c1)C(=O)N([C@@H](C)CO)C[C@H](C)[C@@H](CN(C)Cc1ccc(Cl)c(Cl)c1)OCCCC[C@@H](C)O2,active
19,C[C@@H]1CN([C@H](C)CO)C(=O)c2cccc(NC(=O)C3CCCCC3)c2O[C@H]1CN(C)C(=O)Nc1ccc(C(F)(F)F)cc1,inactive
20,CCCNC(=O)Cn1c(=O)n(C)c2ccccc21,inactive

row,SMILES,cytotoxicity call
1,C[C@@H]1CCCCO[C@H](CN(C)Cc2ccc(C(=O)O)cc2)[C@H](C)CN([C@@H](C)CO)C(=O)c2cc(NC(=O)Nc3ccc(F)cc3)ccc2O1,inactive
2,CCCCc1oc2ccc(NS(C)(=O)=O)cc2c1C(=O)c1ccc(OCCCN(CCCC)CCCC)cc1.Cl,active
3,C[C@H](CO)N1C[C@H](C)[C@H](CN(C)S(=O)(=O)c2ccc(Cl)cc2)Oc2ccc(NC(=O)Nc3ccc(C(F)(F)F)cc3)cc2C1=O,active
4,CCC(CO)NCCNC(CC)CO.Cl.Cl (centres undefined),inactive
5,C[C@H]1CCCCO[C@@H](CN(C)C(=O)NC2CCCCC2)[C@@H](C)CN([C@@H](C)CO)C(=O)c2cc(NC(=O)Nc3ccc(F)cc3)ccc2O1,active
6,Cc1noc(C)c1S(=O)(=O)N(C)C[C@H]1Oc2ccc(NC(=O)Cc3cn(C)c4ccccc34)cc2CC(=O)N([C@@H](C)CO)C[C@H]1C,inactive
7,C=CCC[C@@H](Cc1ccc(F)cc1)C(=O)OC[C@H]1CCCN1C(=O)[C@H](CC=C)CC(=O)N(CCO)Cc1ccccc1,inactive
8,C[C@@H]1CCCCO[C@@H](CN(C)C(=O)C2CCCCC2)[C@@H](C)CN([C@@H](C)CO)C(=O)c2cc(NS(=O)(=O)c3ccc(F)cc3)ccc2O1,inactive
9,COc1cccc(S(=O)(=O)N2[C@@H]3CC[C@@H](C3)[C@H]2c2nc3cccc(OCc4ccc(F)cc4)c3[nH]2)c1,active
10,C[C@H]1CN([C@@H](C)CO)C(=O)c2cccc(NC(=O)Nc3ccc(C(F)(F)F)cc3)c2O[C@H]1CN(C)C(=O)Nc1ccc(C(F)(F)F)cc1,inactive
11,Cc1ccc(S(=O)(=O)N(C)C[C@@H]2Oc3ccc(NS(=O)(=O)c4cn(C)cn4)cc3C(=O)N([C@@H](C)CO)C[C@H]2C)cc1,inactive
12,C[C@H]1CN([C@@H](C)CO)C(=O)Cc2cc(NC(=O)Nc3cccc4ccccc34)ccc2O[C@@H]1CN(C)Cc1ccncc1,inactive
13,CN(C)CCOc1ccc(C(=C(CCCl)c2ccccc2)c2ccccc2)cc1.O=C(O)CC(O)(CC(=O)O)C(=O)O,active
14,C[C@@H]1CN([C@@H](C)CO)C(=O)c2cc(NS(=O)(=O)c3cccs3)ccc2O[C@@H](C)CCCCO[C@@H]1CN(C)S(=O)(=O)c1cn(C)cn1,inactive
15,COc1ccc(NC(=O)Nc2ccc3c(c2)C(=O)N([C@H](C)CO)C[C@@H](C)[C@H](CN(C)S(=O)(=O)c2ccc(C)cc2)OCCCC[C@H](C)O3)cc1,active
16,COc1ccc(S(=O)(=O)Nc2ccc3c(c2)CC(=O)N([C@H](C)CO)C[C@@H](C)[C@H](CN(C)S(=O)(=O)c2ccc(C)cc2)O3)cc1,inactive
17,Cn1c(C(=O)N2CCCO[C@@H](Cn3cccn3)C2)cc(=O)n(C)c1=O,inactive
18,C=CCC[C@@H](Cc1ccc(F)cc1)C(=O)OC[C@@H](NC(=O)[C@H](CC=C)CC(=O)N(CCO)Cc1ccccc1)c1ccccc1,inactive
19,C[C@@H]1CN([C@@H](C)CO)C(=O)c2cc(NC(=O)Cc3ccccc3)ccc2O[C@@H]1CN(C)S(=O)(=O)c1cccs1,inactive
20,C[C@H](CO)N1C[C@H](C)[C@H](CN(C)C(=O)Nc2ccc3c(c2)OCO3)Oc2c(NC(=O)Nc3ccc(C(F)(F)F)cc3)cccc2C1=O,active
